# Test results published in PubChem BioAssay.
# The source made the active and inactive calls. Unless noted, no rule for the calls is given here.
# Experiments:
# [1] = A549 cell viability effects, profiling panel, calcein-AM fluorescence, 48 h, basal (AID 1162); conditions: higher = more signal; also: test concentration not given here
# [2] = adipocyte viability effects, profiling panel, cell-based, 3T3-L1 adipocytes, calcein-AM fluorescence, 48 h, basal (AID 1163); conditions: 3T3-L1 adipocytes viability, higher = more signal; also: test concentration not given here
# [3] = HepG2 cell viability effects, profiling panel, calcein-AM fluorescence, 48 h, basal (AID 1164); conditions: higher = more signal; also: test concentration not given here
# [4] = MM1S cell viability effects, profiling panel, calcein-AM fluorescence, 48 h, basal (AID 1165); conditions: higher = more signal;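 also: viability of MM1S multiple myeloma cells under basal unstimulated conditions; test concentration not given here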
# [5] = basal RPMI8226 viability, no added stimulus, profiling panel, cell-based, calcein-AM fluorescence, 48 h, PK04 Diversity Set (AID 1166); conditions: RPMI8226 myeloma viability, higher = more signal;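 also: cells grown under basal conditions without added stimulus; test concentration not given here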
# [6] = basal HepG2 mitochondrial membrane potential changes, profiling panel, cell-based, JC-1 fluorescence, 24 h, 100 nL compound (AID 1167); conditions: higher = more signal; also: test concentration not given here
# [7] = basal 3T3-L1 adipocyte mitochondrial potential changes, profiling panel, cell-based, JC-1 fluorescence, 3T3-L1 adipocytes, 24 h, 100 nL compound (AID 1168); conditions: JC-1 mitochondrial fluorescence, higher = more signal, called active from +8 up or from −8 down; also: test concentration not given here
# [8] = basal RPMI8226 mitochondrial membrane potential changes, profiling panel, cell-based, JC-1 fluorescence, 24 h, 100 nL compound (AID 1169); conditions: RPMI8226 myeloma, JC-1 mitochondrial potential fluorescence, higher = more signal; also: test concentration not given here
# [9] = basal MM1S mitochondrial membrane potential changes, profiling panel, cell-based, JC-1 fluorescence, 24 h, 100 nL compound (AID 1170); conditions: higher = more signal; also: test concentration not given here
# [10] = A549 lung cancer cell viability effects, profiling panel, resazurin fluorescence, 24 h, PK04 Diversity Set (AID 1171); conditions: higher = more signal, called active from +8 up or from −8 down; also: test concentration not given here
# [11] = HepG2 liver cancer cell viability effects, profiling panel, resazurin fluorescence, 24 h, PK04 Diversity Set (AID 1172); conditions: higher = more signal; also: test concentration not given here
# [12] = basal S. cerevisiae growth modulation, no modifier, primary screen, OD600, strain BY4716, 24 h, basal condition (AID 1173); conditions: OD600, 24 h, higher = more signal, called active from +8 up or from −8 down
# [13] = MM1S myeloma cell viability, profiling panel, resazurin fluorescence, basal, 24 h, PK04 Diversity Set (AID 1174); conditions: higher = more signal, called active from +8 up or from −8 down;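 also: MM1S multiple myeloma cell line; test concentration not given here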
# [14] = target: Dihydroorotate dehydrogenase (quinone), mitochondrial (Plasmodium falciparum (isolate 3D7)) (UniProt Q08210); assay: PfDHODH enzyme inhibitors, primary screen, biochemical, C-terminal His tag, absorbance 600 nm (AID 1175); conditions: DCIP absorbance 600 nm, higher = more signal, called active from +8 up or from −8 down;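 also: recombinant parasite enzyme with a five histidine tag at its C terminus; test concentration not given here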
# Chain of Dihydroorotate dehydrogenase (quinone), mitochondrial (Plasmodium falciparum (isolate 3D7)) (Q08210 whole entry, looked up): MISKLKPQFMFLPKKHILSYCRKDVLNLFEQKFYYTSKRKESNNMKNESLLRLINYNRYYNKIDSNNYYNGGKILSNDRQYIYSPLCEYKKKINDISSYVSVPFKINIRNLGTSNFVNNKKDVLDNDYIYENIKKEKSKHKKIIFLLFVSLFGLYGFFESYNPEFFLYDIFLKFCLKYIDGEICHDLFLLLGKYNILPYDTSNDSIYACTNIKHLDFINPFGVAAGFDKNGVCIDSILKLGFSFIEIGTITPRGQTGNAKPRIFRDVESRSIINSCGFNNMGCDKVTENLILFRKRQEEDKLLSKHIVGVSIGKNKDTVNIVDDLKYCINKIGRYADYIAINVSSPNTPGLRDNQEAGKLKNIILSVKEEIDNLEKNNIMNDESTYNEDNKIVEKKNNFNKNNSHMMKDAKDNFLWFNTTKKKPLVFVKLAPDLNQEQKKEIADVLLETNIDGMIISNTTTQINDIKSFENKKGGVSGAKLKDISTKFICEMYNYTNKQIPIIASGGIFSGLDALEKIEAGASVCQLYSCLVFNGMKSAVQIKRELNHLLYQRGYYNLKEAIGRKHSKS
# [15] = P. aeruginosa biofilm formation inhibitors, primary screen, strain PAO1, LB-PBS medium, absorbance 600 nm (AID 1176); also: test concentration not given here; conditions: P. aeruginosa PAO1 growth/biofilm, A600, 12 h; higher = more signal
# [16] = S. cerevisiae RM11-1a growth modifiers, primary screen, strain RM11-1a, OD600, basal, 24 h (AID 1177); conditions: OD600, 24 h, higher = more signal, called active from +8 up or from −8 down;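 also: cultures grown under basal conditions with no added stressor; test concentration not given here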
# [17] = E. coli acrAB mutant growth effects, primary screen, E. coli filamentation inducers, strain DRC39, OD650, 24 h (AID 1178); conditions: higher = more signal, called active from +8 up or from −8 down;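 also: growth measured as culture turbidity by optical density at 650 nm; test concentration not given here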
# [18] = E. coli acrAB mutant growth effects, primary screen, E. coli filamentation inducers, strain DRC39, OD650, 48 h (AID 1179);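 also: screen aims at cell division blockers that make cells filament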; conditions: E. coli DRC39 delta-acrAB growth, higher = more signal, called active from +8 up or from −8 down
# [19] = RPMI8226 myeloma cell viability, profiling panel, resazurin fluorescence, basal, 24 h, PK04 Diversity Set (AID 1180); conditions: higher = more signal;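 also: RPMI8826 multiple myeloma cell line at 5000 cells per well; test concentration not given here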
# [20] = target: E3 ubiquitin-protein ligase XIAP (Homo sapiens) (UniProt P98170); assay: XIAP binders, primary screen, biophysical, small-molecule microarray, fluorescence 635 nm (AID 1181); conditions: small-molecule microarray binding, higher = more signal;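 also: score merges 667 nm emission and signal to noise over triplicate slides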
# Chain of E3 ubiquitin-protein ligase XIAP (Homo sapiens) (P98170 whole entry, looked up): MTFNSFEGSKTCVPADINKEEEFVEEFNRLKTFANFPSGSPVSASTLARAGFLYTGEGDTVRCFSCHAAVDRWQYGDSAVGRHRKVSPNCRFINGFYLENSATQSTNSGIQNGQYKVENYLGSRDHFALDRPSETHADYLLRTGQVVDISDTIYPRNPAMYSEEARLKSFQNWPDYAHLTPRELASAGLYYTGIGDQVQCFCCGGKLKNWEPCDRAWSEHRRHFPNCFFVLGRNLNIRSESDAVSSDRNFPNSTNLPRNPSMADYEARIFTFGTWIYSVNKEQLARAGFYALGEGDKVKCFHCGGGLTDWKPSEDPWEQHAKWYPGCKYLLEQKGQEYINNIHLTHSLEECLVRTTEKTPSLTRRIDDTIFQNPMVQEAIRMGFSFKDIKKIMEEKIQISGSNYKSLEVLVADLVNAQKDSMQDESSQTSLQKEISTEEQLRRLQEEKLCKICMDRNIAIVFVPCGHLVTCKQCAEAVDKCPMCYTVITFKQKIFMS
SMILES,z-score [1],z-score [2],z-score [3],z-score [4],z-score [5],z-score [6],z-score [7],z-score [8],z-score [9],z-score [10],z-score [11],z-score [12],z-score [13],composite z-score [14],z-score [15],z-score [16],z-score [17],z-score [18],z-score [19],composite z-score [20]
CCOC(=O)C1=CC[C@@H](c2ccccc2C(F)(F)F)N(S(=O)(=O)c2ccc(C)cc2)[C@H]1c1ccc(C#N)cc1,-0.711,-0.842,-0.326,-0.509,-0.214,-1.02,-0.544 (inactive),0.801,-0.81,-0.035 (inactive),-0.0666,1.02 (inactive),-1.39 (inactive),-0.0408 (inactive),1.01 (inactive),-0.171 (inactive),-0.534 (inactive),0.312 (inactive),-0.823,-0.0172
C=CCOC(=O)[C@H]1[C@@H]2C(=O)O[C@@H](c3ccccc3)[C@@H](c3ccccc3)N2[C@@H](c2ccc(OCCOC(=O)[C@H]3C[C@H]4C(=O)N[C@@H](CCCCNC(C)=O)C(=O)N4[C@H]3c3ccc(O)cc3)cc2)[C@]12C(=O)Nc1ccccc12,1.72,0.496,1.27,-0.643,1.03,-0.297,-0.0783 (inactive),-0.748,-0.175,2.07 (inactive),2.07,-1.68 (inactive),1.74 (inactive),-0.875 (inactive),2.52 (inactive),-2.05 (inactive),2.63 (inactive),2.11 (inactive),1.11,0.0013
O=C1C2C=CC(C(O)c3ccc(Br)cc3)N(Nc3ccccc3F)C2C(=O)N1c1ccccc1 (stereo not given),1.79,0.085,0.418,1.05,-0.0004,-0.629,-1.56 (inactive),0.417,-1.46,0.0502 (inactive),0.732,-2.45 (inactive),-0.18 (inactive),0.356 (inactive),0.629 (inactive),-1.17 (inactive),0.774 (inactive),2.06 (inactive),0.489,0.0933
COC(=O)C1=CC(CCCO)=CC(C2CC2)N(C)C=C1C(=O)OC (stereo not given),2.6,0.435,1.45,0.828,2.02,0.63,-0.757 (inactive),-0.225,-1.27,-0.951 (inactive),0.421,-0.589 (inactive),-0.463 (inactive),-1.43 (inactive),0.82 (inactive),-1.09 (inactive),1.04 (inactive),1.58 (inactive),-0.0242,0.0054
CCOC(=O)C[C@H]1[C@H](OC(=O)c2ccccc2-c2ccccc2)[C@@H](NC(=O)C2CCCCC2)c2cc(OCCCO)ccc2N1C(=O)Cc1ccc(OC)cc1,0.544,0.744,0.43,-0.524,-0.593,0.908,-0.388 (inactive),-0.285,-0.663,0.361 (inactive),-0.18,0.0422 (inactive),-0.257 (inactive),0.0563 (inactive),0.0238 (inactive),-0.508 (inactive),-0.506 (inactive),-0.657 (inactive),-0.466,-0.159
